In PubChem BioAssay (NCATS) one finds outcome and Potency data, which are given here for 57 compounds.

Experiment [1] concerns the target Thioredoxin reductase 1, cytoplasmic (Rattus norvegicus) (UniProt O89049). The experiment can be described thus: qHTS Assay for Substrates of Mammalian Selenoprotein Thioredoxin Reductase 1 (TrxR1) (AID 488772).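 Also: NADPH fluorescence in the first read after selenite addition and not the 8 min delta; series mostly up to about 57 µM; a drop in NADPH fluorescence below the no-compound background marks a TrxR1 substrate.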 Put shortly: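 Quantitative HTS in Tris-HCl buffer at pH 7.5 with EDTA and Tween-20, using rat TrxR1, 400 uM NADPH and 400 uM selenite (final). A fall in initial NADPH fluorescence relative to background marked substrate behaviour.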
Background: Quantitative high-throughput screening tests each substance at several concentrations.

Experiment [2] shares this target. Kind of experiment: qHTS Assay for Inhibitors of Mammalian Selenoprotein Thioredoxin Reductase 1 (TrxR1) (AID 488773).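 Also: drop in NADPH fluorescence over an 8 min run after selenite addition; series mostly up to about 57 µM; nearly all actives have a fitted effect of over 40% in size.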 The method in brief: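 Steps: enzyme (90 nM) plus NADPH (400 uM final), 5 min at ~22 deg C; compound added, 15 min; selenite (400 uM final) added; fluorescence followed for 8 min. Concentration-response curves derived from the normalized delta values.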

In experiment [3] the target is Flap endonuclease 1 (Homo sapiens) (UniProt P39748). Kind of experiment: qHTS Validation Assay for the Inhibitors of Human Flap endonuclease 1 (FEN1) (AID 488816). The method in brief: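 Human FEN1 (10 nM) preincubated 15 min at room temperature with compounds, then flap DNA substrate added at 50 nM final. Fluorescence read at 0 and 15 min; concentration-response fitted with four-parameter Hill equation.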

Experiment [4] addresses M-phase phosphoprotein 8 (Homo sapiens) (UniProt Q99549). The experiment can be described thus: qHTS Validation Assay for Inhibitors for MPP8 Chromodomain Interactions with Methylated Histone Tails (AID 488949). Also: top concentration of the series differs between compounds; nearly all actives have a fitted effect of over 55% in size. The method in brief: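 MPP8 (50 nM) was preincubated with biotinylated H3(1-18)K9me3 peptide (50 nM) in PBS pH 7.4, 0.01% Tween-20 for 30 min at room temperature, then with compounds for 30 min; binding was detected by AlphaScreen.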

For experiment [5], the target named is Methanococcus maripaludis chaperonin (MmCpn) (UniProt Q6LX38). The experiment can be described thus: High-Throughput Screening for Modulators of Cytosolic Chaperonin Activity: MmCpn Primary Screen (AID 488978).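 Also: 50 nM MmCpn enzyme hydrolysing 30 µM ATP at 37 °C.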 The method in brief: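 MmCpn (50 nM final) was preincubated with compound 5 min at RT, then 30 uM ATP (final) was added and the reaction ran 10 min at 37C. ADP produced was detected by Transcreener HTRF (ex 320 nm; em 590/665 nm).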

The target in experiment [6] is Transient receptor potential cation channel subfamily V member 1 (Homo sapiens) (UniProt Q8NER1). The experiment can be described thus: HTS Assay for Compounds that Act as Enhancers of the Vanilloid Receptor 1 (AID 488979). The method in brief:
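TRPV1 cells loaded with Fluo-8 calcium dye; compound added and Ca2+ signal (ex 480/em 520 nm) followed 3 min, then capsaicin at EC20 added and read 2 more min to detect enhancement.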

Experiment [7] concerns the target D(1A) dopamine receptor (Homo sapiens) (UniProt P21728). Kind of experiment: HTS Assay for Allosteric Agonists of the Human D1 Dopamine Receptor: Primary Screen for Agonists (AID 488981). Also: potency is read from the fitted curve at half-maximal effect. Put shortly:
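Tetracycline-induced HEK293 Trex D1 cells with forced coupling to calcium, loaded with no-wash calcium dye; kinetic fluorescence read 180 s after compound addition for agonism, then a further 180 s after an EC20 dopamine challenge for potentiation.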

The target is the same in experiment [8]. Kind of experiment: HTS Assay for Allosteric Agonists of the Human D1 Dopamine Receptor: Primary Screen for Antagonists (AID 488983).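 Also: calcium flux response to an EC80 dopamine challenge measured with no-wash dye; nearly all actives have a fitted effect of over 65% in size.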 Put shortly: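 Cells are induced with tetracycline and incubated overnight at 30 C, then loaded with calcium dye for 30 to 90 minutes at room temperature. Compound addition is followed by a 180 s read, then an EC80 dopamine addition and another 180 s read.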

Experiment [9] concerns the target ATP-dependent 6-phosphofructokinase (Trypanosoma brucei brucei) (UniProt O15648). The experiment can be described thus: qHTS Assay to Find Inhibitors of T. brucei phosphofructokinase: hit validation (AID 492961).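 Also: luminescence reports ADP formed as PFK phosphorylates fructose-6-phosphate with ATP; series mostly up to about 51 µM.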 Put shortly: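 Inhibition of parasite PFK is measured as reduced ADP formation, quantified via luciferase after ATP depletion. Assay used 0.1 mM ATP, 0.5 mM F6P, 1.25 nM enzyme, 45 min incubation.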

Experiment [10] has as its target Chromobox protein homolog 1 (Homo sapiens) (UniProt P83916). Kind of experiment: qHTS Validation Assay for Inhibitors of HP1-beta Chromodomain Interactions with Methylated Histone Tails (AID 488953).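 Also: loss of AlphaScreen luminescence from HP1-beta binding biotinylated H3K9me3 peptide; series mostly up to about 110 µM; nearly all actives have a fitted effect of over 50% in size.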 The method in brief: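 50 nM HP1-beta + 50 nM biotin-H3(1-18)K9me3, PBS pH 7.4, 0.01% Tween-20, 30 min RT; compound added, 30 min RT; AlphaScreen beads 10 ug/mL final, 30 min dark; luminescence read.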

Records with an inconclusive call do not appear. Where a call stands in place of a potency, no number is given. The source made the active and inactive calls. Calls follow the shape of the dose curve; as a rule, active = well fitted curve in the direction sought with a large enough effect; inconclusive = small, poorly fitted or top-dose-only effect, or another doubt; inactive = no such curve, though single readings can be large; an effect the other way counts as inactive or inconclusive.

Chain of Thioredoxin reductase 1, cytoplasmic (Rattus norvegicus) (O89049 whole entry, looked up): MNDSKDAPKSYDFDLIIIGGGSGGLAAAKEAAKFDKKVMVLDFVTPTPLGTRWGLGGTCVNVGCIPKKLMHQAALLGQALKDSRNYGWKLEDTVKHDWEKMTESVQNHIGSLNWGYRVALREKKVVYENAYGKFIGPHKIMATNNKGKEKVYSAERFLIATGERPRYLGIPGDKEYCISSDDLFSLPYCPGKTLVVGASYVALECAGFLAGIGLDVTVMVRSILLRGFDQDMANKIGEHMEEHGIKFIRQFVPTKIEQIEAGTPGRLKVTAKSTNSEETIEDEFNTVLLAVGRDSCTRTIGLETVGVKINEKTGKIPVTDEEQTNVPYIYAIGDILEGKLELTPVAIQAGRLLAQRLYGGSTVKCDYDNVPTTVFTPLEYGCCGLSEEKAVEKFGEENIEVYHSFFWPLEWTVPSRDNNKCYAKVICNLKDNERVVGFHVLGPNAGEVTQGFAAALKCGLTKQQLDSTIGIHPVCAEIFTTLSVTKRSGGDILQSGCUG
Chain of M-phase phosphoprotein 8 (Homo sapiens) (Q99549 whole entry, looked up): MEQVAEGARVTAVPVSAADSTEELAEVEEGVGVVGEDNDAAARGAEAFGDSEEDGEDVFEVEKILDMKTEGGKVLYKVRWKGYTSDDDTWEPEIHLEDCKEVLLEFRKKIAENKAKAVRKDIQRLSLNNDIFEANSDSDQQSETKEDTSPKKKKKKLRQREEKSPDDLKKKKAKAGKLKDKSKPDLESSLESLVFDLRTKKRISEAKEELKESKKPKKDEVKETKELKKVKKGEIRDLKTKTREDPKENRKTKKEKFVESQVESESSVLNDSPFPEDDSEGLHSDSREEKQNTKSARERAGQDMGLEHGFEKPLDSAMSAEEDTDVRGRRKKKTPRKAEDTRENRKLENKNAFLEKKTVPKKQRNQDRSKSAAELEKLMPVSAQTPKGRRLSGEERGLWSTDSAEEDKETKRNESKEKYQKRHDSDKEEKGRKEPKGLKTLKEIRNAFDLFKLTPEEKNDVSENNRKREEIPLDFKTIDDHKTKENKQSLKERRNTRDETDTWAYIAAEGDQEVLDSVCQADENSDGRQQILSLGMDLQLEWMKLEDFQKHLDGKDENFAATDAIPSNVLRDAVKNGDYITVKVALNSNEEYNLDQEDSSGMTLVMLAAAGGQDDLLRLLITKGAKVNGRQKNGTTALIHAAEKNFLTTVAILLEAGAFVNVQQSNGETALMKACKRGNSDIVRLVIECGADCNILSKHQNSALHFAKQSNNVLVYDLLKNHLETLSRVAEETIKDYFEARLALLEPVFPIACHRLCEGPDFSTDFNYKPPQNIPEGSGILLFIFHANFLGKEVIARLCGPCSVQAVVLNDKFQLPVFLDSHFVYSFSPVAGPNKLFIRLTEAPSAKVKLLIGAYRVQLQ
Chain of Flap endonuclease 1 (Homo sapiens) (P39748 whole entry, looked up): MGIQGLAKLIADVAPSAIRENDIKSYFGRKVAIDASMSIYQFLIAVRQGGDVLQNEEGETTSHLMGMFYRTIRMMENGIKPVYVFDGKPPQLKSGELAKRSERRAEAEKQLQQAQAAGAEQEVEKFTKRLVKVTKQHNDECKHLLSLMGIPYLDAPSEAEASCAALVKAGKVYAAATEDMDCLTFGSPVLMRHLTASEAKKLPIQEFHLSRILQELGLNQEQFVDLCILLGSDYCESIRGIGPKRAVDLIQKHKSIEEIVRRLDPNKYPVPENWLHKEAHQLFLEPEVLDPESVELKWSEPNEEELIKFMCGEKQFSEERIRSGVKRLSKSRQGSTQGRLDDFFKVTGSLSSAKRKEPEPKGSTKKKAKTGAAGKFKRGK
Chain of Chromobox protein homolog 1 (Homo sapiens) (P83916 whole entry, looked up): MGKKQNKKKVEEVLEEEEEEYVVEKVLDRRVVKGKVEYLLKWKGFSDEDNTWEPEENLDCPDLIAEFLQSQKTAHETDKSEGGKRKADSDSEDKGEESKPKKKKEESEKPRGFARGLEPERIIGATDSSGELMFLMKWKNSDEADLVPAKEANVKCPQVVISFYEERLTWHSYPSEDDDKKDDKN
Chain of D(1A) dopamine receptor (Homo sapiens) (P21728 whole entry, looked up): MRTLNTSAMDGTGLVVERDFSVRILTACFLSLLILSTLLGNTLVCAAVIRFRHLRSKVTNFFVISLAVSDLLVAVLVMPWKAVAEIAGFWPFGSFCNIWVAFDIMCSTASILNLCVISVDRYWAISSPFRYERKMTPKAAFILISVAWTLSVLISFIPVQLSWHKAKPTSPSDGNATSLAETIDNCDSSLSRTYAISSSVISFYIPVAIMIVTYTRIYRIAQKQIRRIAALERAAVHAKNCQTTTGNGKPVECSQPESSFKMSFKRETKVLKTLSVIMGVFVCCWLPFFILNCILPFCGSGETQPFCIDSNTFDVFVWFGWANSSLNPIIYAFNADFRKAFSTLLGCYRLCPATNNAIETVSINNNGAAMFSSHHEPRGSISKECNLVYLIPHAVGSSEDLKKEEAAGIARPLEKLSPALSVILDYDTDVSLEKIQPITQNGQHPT
Chain of Transient receptor potential cation channel subfamily V member 1 (Homo sapiens) (Q8NER1 whole entry, looked up): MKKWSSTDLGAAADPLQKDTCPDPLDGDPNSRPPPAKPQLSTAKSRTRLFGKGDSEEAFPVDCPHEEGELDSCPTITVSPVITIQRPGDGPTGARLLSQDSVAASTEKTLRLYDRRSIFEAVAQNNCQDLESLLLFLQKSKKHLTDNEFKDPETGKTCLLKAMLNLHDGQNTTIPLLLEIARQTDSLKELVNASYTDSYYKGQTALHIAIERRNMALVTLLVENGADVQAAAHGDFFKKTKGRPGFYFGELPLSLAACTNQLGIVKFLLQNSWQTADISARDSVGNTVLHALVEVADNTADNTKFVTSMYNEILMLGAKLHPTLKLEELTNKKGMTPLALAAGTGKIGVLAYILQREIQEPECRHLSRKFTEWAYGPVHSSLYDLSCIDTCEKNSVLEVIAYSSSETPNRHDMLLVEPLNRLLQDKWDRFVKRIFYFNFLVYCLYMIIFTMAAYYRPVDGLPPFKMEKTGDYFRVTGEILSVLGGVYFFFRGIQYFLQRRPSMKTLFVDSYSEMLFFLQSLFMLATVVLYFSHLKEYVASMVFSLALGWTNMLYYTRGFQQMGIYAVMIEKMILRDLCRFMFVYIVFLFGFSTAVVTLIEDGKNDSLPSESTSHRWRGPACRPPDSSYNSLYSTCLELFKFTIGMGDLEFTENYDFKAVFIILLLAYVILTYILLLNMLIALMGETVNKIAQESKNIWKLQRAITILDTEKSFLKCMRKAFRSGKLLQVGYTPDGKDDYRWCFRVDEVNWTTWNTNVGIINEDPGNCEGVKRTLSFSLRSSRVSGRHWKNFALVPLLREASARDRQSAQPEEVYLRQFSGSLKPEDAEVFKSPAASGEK
Chain of Methanococcus maripaludis chaperonin (MmCpn) (Q6LX38 1-543): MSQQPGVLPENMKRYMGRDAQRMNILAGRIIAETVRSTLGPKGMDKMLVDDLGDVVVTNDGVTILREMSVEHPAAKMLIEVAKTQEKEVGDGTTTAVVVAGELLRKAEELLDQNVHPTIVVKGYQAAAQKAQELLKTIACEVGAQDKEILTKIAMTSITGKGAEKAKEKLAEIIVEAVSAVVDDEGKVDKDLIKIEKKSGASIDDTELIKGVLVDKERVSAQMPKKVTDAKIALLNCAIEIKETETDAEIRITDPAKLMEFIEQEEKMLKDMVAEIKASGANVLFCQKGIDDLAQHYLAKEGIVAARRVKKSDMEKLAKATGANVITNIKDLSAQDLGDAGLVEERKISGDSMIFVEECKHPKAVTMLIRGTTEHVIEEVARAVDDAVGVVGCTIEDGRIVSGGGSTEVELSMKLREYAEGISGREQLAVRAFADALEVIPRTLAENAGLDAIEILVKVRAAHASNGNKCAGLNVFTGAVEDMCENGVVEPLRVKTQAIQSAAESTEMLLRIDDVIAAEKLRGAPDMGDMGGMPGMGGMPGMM
Chain of ATP-dependent 6-phosphofructokinase (Trypanosoma brucei brucei) (O15648 whole entry, looked up): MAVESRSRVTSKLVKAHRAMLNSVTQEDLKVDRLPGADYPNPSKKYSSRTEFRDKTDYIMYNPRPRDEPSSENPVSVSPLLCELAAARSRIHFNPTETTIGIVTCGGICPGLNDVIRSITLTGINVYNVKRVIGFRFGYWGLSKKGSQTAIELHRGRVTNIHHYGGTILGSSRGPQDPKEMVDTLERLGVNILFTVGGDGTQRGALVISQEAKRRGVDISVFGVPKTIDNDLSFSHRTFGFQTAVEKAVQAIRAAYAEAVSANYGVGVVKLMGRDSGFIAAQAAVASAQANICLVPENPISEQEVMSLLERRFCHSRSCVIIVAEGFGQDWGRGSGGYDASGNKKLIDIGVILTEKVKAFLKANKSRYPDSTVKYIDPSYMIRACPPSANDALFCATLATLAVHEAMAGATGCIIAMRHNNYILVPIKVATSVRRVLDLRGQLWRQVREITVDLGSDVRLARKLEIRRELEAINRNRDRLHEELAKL

Take `O=C1CCC(c2ccc(-n3ccnc3)cc2)=NN1`: the outcome in [1], in experiment [2], in experiment [3], in experiment [5], in [6] and in experiment [9] was inactive. Also, the Potency result in experiment [4], in [7] and in [8] was “inactive” in each case.

`CC(=O)O[C@H]1C[C@@H]2CC[C@@H]3[C@H](CC[C@@]4(C)[C@H]3C[C@H]([N+]3(C)CCCCC3)[C@@H]4OC(C)=O)[C@@]2(C)C[C@@H]1[N+]1(C)CCCCC1`: the compound was classed as inactive in experiment [1], in experiment [2], in experiment [3] and in experiment [5]. Moreover, the Potency entry in experiment [4], in [10], in [7] and in [8] was “inactive” throughout.

For the compound `Oc1ccc(O)cc1`, the result in experiment [1], in experiment [2], in [3], in [5] and in [6] was inactive. The Potency result in experiment [4], in [7] and in experiment [8] was “inactive” throughout.

Regarding `CC(C)COC(=O)OCN1C(=O)CN(CCN2CC(=O)N(COC(=O)OCC(C)C)C(=O)C2)CC1=O`, the result in [1], in [2], in experiment [3], in experiment [5] and in experiment [6] was inactive. The Potency entry in [10], in experiment [7] and in [8] was “inactive” throughout.

`C[N+]1(CCCCC[N+]2(C)CCCC2)CCCC1`: the result in [1], in experiment [2], in [3], in experiment [5] and in experiment [6] was inactive. In addition, the Potency entry in experiment [4], in experiment [10], in [7] and in experiment [8] was “inactive” in each case.

Consider `CNCCC(Oc1ccccc1C)c1ccccc1` (centres undefined), for which the result in experiment [1], in experiment [5] and in [9] was inactive. In addition, the Potency entry in [4] and in [7] was “inactive” in each case.

On to `CC(C)NC[C@@H](O)COc1cccc2ccccc12`, for which the Potency entry in experiment [4] was “inactive”.

In the case of `N[C@H](CO)C(=O)O`, the result in experiment [1], in [2], in experiment [3], in [5] and in experiment [6] was inactive. The Potency entry in experiment [4], in experiment [10], in experiment [7] and in [8] was “inactive” each time.

For `CNCCC=C1c2ccccc2CCc2ccccc21`, the compound was classed as inactive in [1], in experiment [2], in experiment [5] and in experiment [9]. Besides, the Potency result in experiment [4] and in experiment [10] was “inactive” throughout. For the same compound, the Potency in [7] was 20 µM (active).

On to `COc1cc2c(cc1O)CC[C@@H]1[C@@H]2CC[C@]2(C)[C@@H](O)CC[C@@H]12`, for which the compound was called inactive in experiment [1], in [2], in experiment [3] and in experiment [5]. In addition, the Potency result in [4], in experiment [7] and in [8] was “inactive” throughout.

Turning to `O=C(COc1ccc(Cl)cc1)N1CCN(Cc2ccc3c(c2)OCO3)CC1`, in experiment [9], the call was inactive.

As to `CCN(CC)C(=O)N1CCN(C)CC1`, the compound was classed as inactive in [9].

Regarding `CN=C(NC#N)Nc1ccc(C2=NNC(=O)CC2C)cc1` (centres undefined), the Potency entry in [4] is “inactive”. Moreover, in experiment [6], the result was inactive.

On to `CCCCOc1cc(C(=O)NCCN(CC)CC)c2ccccc2n1`, for which the compound was classed as inactive in experiment [9].

As to `CCC(NC(C)C)C(O)c1ccc(O)c(O)c1` (centres undefined), the compound was classed as inactive in experiment [1], in [3], in experiment [5] and in experiment [6]. Besides, the Potency entry in experiment [4], in experiment [10], in experiment [7] and in experiment [8] was “inactive” in each case.

Regarding `C[C@@H]1C(=O)NC2=Nc3cccc(Cl)c3CN21`, the compound was called inactive in [1], in [2], in [3], in experiment [5] and in [6]. Also, the Potency result in experiment [4], in experiment [10], in experiment [7] and in [8] was “inactive” in each case.

For `CO/N=C1\CN(c2nc3c(cc2F)c(=O)c(C(=O)O)cn3C2CC2)CC1CN` (centres undefined), the outcome in [9] was inactive.

In the case of `COC1=CC(=O)C[C@@H](C)[C@]12Oc1c(Cl)c(OC)cc(OC)c1C2=O`, the compound was called inactive in experiment [9].

As for `CCCCCC=CCC=CCCCCCCCC(=O)OCC`, the compound was called inactive in experiment [9].

In the case of `CCOC(=O)/C=C(C)/C=C/C=C(C)/C=C/c1c(C)cc(OC)c(C)c1C`, in experiment [9], the compound was called inactive.

As to `CCCCOc1ccc(C(=O)CCN2CCCCC2)cc1`, the compound was classed as inactive in experiment [9].

For `CCCCOc1ccc(OCCCN2CCOCC2)cc1`, the outcome in [9] was inactive.

In the case of `CC(=O)Oc1ccc(C(=C2CCCCC2)c2ccc(OC(C)=O)cc2)cc1`, in [9], the compound was classed as inactive.

Turning to `O=C(OCCOCCO)c1ccccc1Nc1cccc(C(F)(F)F)c1`, in experiment [9], the compound was classed as inactive.

Turning to `COCc1c(C(C)C)nc(C(C)C)c(/C=C/[C@@H](O)C[C@@H](O)CC(=O)O)c1-c1ccc(F)cc1`, in experiment [9], the compound was classed as inactive.

Consider `CC(C)N=C(N)/N=C(\N)Nc1ccc(Cl)cc1`, for which the compound was classed as inactive in experiment [9].

Regarding `O=S1(=O)c2cccc3cccc(c23)N1CCCN1CCN(c2ccc(F)cc2)CC1`, the compound was called inactive in [9].

With `COc1ccc(C2C(=O)c3ccccc3C2=O)cc1`, the outcome in experiment [9] was inactive.

In the case of `CN(C)/N=N/c1nc[nH]c1C(N)=O`, in experiment [9], the call was inactive.

On to `COc1cc(OC)cc(OC)c1`, for which the compound was classed as inactive in [9].

Regarding `NCCCC[C@H](N[C@@H](CCc1ccccc1)C(=O)O)C(=O)N1CCC[C@H]1C(=O)O`, the compound was classed as inactive in experiment [9].

Regarding `CN(C)CC/C=C1\c2ccccc2Sc2ccc(Cl)cc21`, the outcome in [9] was inactive.

Turning to `Cc1ccnc(NS(=O)(=O)c2ccc(N)cc2)n1`, the outcome in experiment [9] was inactive.

Consider `CN1CCC[C@@H]1c1cccnc1`, for which the outcome in experiment [9] was inactive.

On to `CN=C(NC#N)NCCSCc1csc(N=C(N)N)n1`, for which, in [9], the compound was classed as inactive.

Consider `C[C@H]1C[C@H]2[C@@H]3CCC4=CC(=O)C=C[C@]4(C)[C@@]3(Cl)[C@@H](O)C[C@]2(C)[C@@]1(O)C(=O)CO`, for which the compound was called inactive in experiment [9].

On to `CC(=O)N/N=C/c1ccc([N+](=O)[O-])o1`, for which, in experiment [9], the outcome was inactive.

With `CCOC(=O)n1ccn(C)c1=S`, the call in experiment [9] was inactive.

On to `CCCCN1CCCC1C(=O)Nc1c(C)cc(C)cc1C` (centres undefined), for which the compound was called inactive in [9].

As to `NC(CO)(CO)CO`, in experiment [9], the outcome was inactive.

As for `Clc1ccc2c(c1)CCc1cccnc1C2=C1CCNCC1`, in [9], the outcome was inactive.

In the case of `NC(=O)C(=O)N/N=C/c1ccc([N+](=O)[O-])o1`, the compound was called inactive in experiment [9].

As for `O=c1ccc2ccccc2o1`, the outcome in [9] was inactive.

For `COc1ccc(CN2CCN(C(c3ccc(F)cc3)c3ccc(F)cc3)CC2)c(OC)c1OC`, in experiment [9], the result was inactive.

`COc1cc2c(cc1OC)C(=O)C(CC1CCN(Cc3ccccc3)CC1)C2` (centres undefined): the compound was called inactive in experiment [9].

As to `CC(Cc1cccc(C(F)(F)F)c1)NCCOC(=O)c1ccccc1` (centres undefined), the compound was called inactive in experiment [9].

With `NCCC(O)(P(=O)(O)O)P(=O)(O)O`, the result in experiment [9] was inactive.

Take `C[C@@H](CN(C)C)CN1c2ccccc2Sc2ccccc21`: the call in experiment [9] was inactive.

As for `O=C(O)CNC(=O)c1ccccc1`, in experiment [9], the call was inactive.

As to `CCn1cc(C(=O)O)c(=O)c2cnc(N3CCCC3)nc21`, in experiment [9], the call was inactive.

As for `C=CCc1ccc(O)c(OC)c1`, in experiment [9], the compound was classed as inactive.

For the compound `Cc1c(C)n(Cc2ccccc2)c2ccc(C(=O)OCCN(C)C)cc12`, the call in experiment [9] was inactive.

`CC[N+](CC)(CCNC(=O)C(=O)NCC[N+](CC)(CC)Cc1ccccc1Cl)Cc1ccccc1Cl`: the call in experiment [9] was inactive.

Take `Cc1cc(O)c(C(C)C)cc1Cl`: the call in [9] was inactive.

As to `CN(C(=O)CN(CCO)CC(=O)N(C)C(C)(C)Cc1ccccc1)C(C)(C)Cc1ccccc1`, the call in experiment [9] was inactive.

As for `CC(=O)Nc1c(I)cc(I)c(C(=O)O)c1I`, the call in experiment [9] was inactive.

`COc1c2occc2c(OC)c2c(=O)cc(C)oc12`: in [9], the compound was classed as inactive.
